Many of the other results were omitted from the sample, so hits are more common in it than they were.
Tgondii IFNg – T. gondii growth inhibition under IFN-gamma. Toxoplasma gondii growth in IFN-gamma-treated host cells; stronger effect = lower value. activity change, negative = inhibition, % (test concentration not listed). 69,000 compounds, 3.8% hits; in the data active = activity change below about -70%, passing the limit was not always enough;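 note: host cells are HeLa cells infected with Toxoplasma gondii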
Numbers without * were called inactive; i = inactive.

SMILES | Tgondii IFNg
CCOC(=O)c1nc(NCCc2ccc(C)cc2)c2ccccc2n1 | -72.5*
O=C(NCc1nnc2n1CCCC2)c1cccc(C2CCNC2)c1 (configuration not stated) | 4.7
Cn1cc(N2CC3(CCN(CCO)C3)CC2=O)cn1 (configuration not stated) | -87.5*
Cc1ccc(-c2nc(CCNC(=O)C(=O)Nc3c(C)cccc3C)cs2)cc1 | -50.1
O=C(c1cccc(-n2cccn2)c1)N1Cc2cnn(CCO)c2C1 | 4.2
Cc1ccc2c(C)c(C(=O)N3CCCC3Cn3cccn3)oc2c1 (configuration not stated) | -1.6
CCc1ccc(Nc2nc(C(=O)N(C)Cc3ccccc3)nc3ccccc23)cc1 | -37.8
O=c1[nH]c(Cc2ccccc2)nc2c1C1(CCCCC1)Cc1ccccc1-2 | -3.1
c1ccc(Cc2nc3ccccc3[nH]2)cc1 | -15.9
O=C1CCCc2occ(C(=O)N3CCc4[nH]nc(Cc5ccccc5)c4C3)c21 | -8.4
CCOc1ccc(C(=O)Nc2ccc(N3CCN(C(C)=O)CC3)cc2)cc1[N+](=O)[O-] | -13.5
COc1ccc(Nc2nc(NC(=O)Nc3ccc(Cl)cc3)n[nH]2)cc1 | -53.3
O=C(NCc1noc(Cc2ccccc2)n1)c1cccc2ccnn12 | 6.9
COCCN(C)C(=O)C1CC2(CO1)c1ccccc1CN2Cc1cccc(OC)c1 (configuration not stated) | 2.4
COc1cc(/C=C/C(=O)O[C@H]2CC[C@]34CC35CC[C@]3(C)[C@@H](C(C)CCC=C(C)C)CC[C@@]3(C)C5CCC4C2(C)C)ccc1O (some centres not stated) | -22.4
Cc1cccc(/C=N/Nc2cc(N3CCOCC3)nc(OCCc3ccccn3)n2)c1 | -73.8*
CCCN(CCC)S(=O)(=O)c1ccc(NC(=O)c2ccc3c(c2)OCO3)cc1 | -64.8
CC(C)n1c(C(=O)Nc2cccc(F)c2)nc2c1CCN(Cc1ccccc1)C2 | -29.6
Cc1ccc(-c2noc(-c3c(O)c4ccccc4n(C)c3=O)n2)cc1C | -4.6
Cc1ccc(-c2nc(Cn3nnc(-c4nc(-c5ccccc5Cl)no4)c3C)c(C)o2)cc1 | -25.0
C[C@H](CO)N1C[C@H](C)[C@H](CN(C)C(=O)[C@@H](Cc2ccccc2)N(C)C)OCc2ccccc2-c2c(n(C)c3ccccc23)C1=O | -71.8*
O=C(Cn1c(=O)ccc2cc(S(=O)(=O)N3CCCC3)ccc21)Nc1ccc(OC(F)(F)F)cc1 | -35.8
Cc1cc(C(=O)N2C[C@H]3C[C@H](O)[C@@H](O)C[C@H]3C2)n[nH]1 | 4.9
CN(Cc1ncc[nH]1)C(=O)COc1ccc2c(c1)OCO2 | -4.9
CN(C)[C@@H]1CCN(Cc2cccs2)[C@H]1Cc1cnn(C)c1 | 24.2
SMILES | Tgondii IFNg
Cc1ccnn1CCNC(=O)CCc1ccc(Cl)cc1 | -34.1
CCc1nc(NC(=O)C2CCS(=O)(=O)C2)n[nH]1 (configuration not stated) | -7.7
CN(C)CCN1CCOCC2(CCCN(C(=O)c3cc4ccccc4[nH]3)C2)C1 (configuration not stated) | 52.8
COC(=O)c1cc(CN(C)C(C)c2nc(C)sc2C)cs1 (configuration not stated) | 2.0
CN(C)C(=O)N1CCO[C@@H]2[C@H]1CC[C@H]2OCCN1CCCC1 | -3.0
NC(=O)CSc1ccc(-c2cccc(CN3CCOCC3)c2)cc1 | 14.3
CN(C)CCN1CCOCC2(CCCN(C(=O)c3ccc4cc[nH]c4c3)C2)C1 (configuration not stated) | -51.2
Cc1noc(C)c1C(=O)Nc1ccc(Sc2ccccc2)nc1Sc1ccccc1 | -88.8*
C[C@@H]1CCCCO[C@H](CN(C)Cc2ccncc2)[C@H](C)CN([C@H](C)CO)C(=O)c2cc(NS(=O)(=O)c3ccc(Cl)cc3)ccc2O1 | -103.2*
COc1ccc(CCN(C)CCCOc2ccc(S(=O)(=O)c3c(C(C)C)c4ccccc4n3C)cc2)cc1OC | -73.0*
CCCC(=O)N1CCc2c([nH]c3ccccc23)C1c1ccc(OC)cc1 (configuration not stated) | i
C[C@@H]1CN([C@@H](C)CO)S(=O)(=O)c2ccc(C#CC3(O)CCCC3)cc2O[C@H]1CN(C)C(=O)Nc1cccc(F)c1 | -91.8*
COCCN(C)C(=O)c1nc2c(s1)CCCN2CCOC | -22.9
Nc1cc(-c2ccc(F)cc2)nn1-c1ccccc1 | 487.9
Cc1nc2cc(C(=O)NCCOC(C)C)ccc2n1C | 240.3
O=C(NC1CCCOC1)c1ccc(-n2cnnc2)cc1Cl (configuration not stated) | 26.0
FC(F)(F)C1CN(Cc2nnc(C3CC3)o2)CCO1 (configuration not stated) | -0.1
Cc1ccc(C(=O)N2CC[C@H]3O[C@@H](C(=O)NCc4ccco4)CC[C@@H]32)o1 | -1.1
Cc1ccc(-c2nc(C(=O)Nc3ccc4c(c3)OCCO4)c3n2CCCCC3)cc1 | -93.9*
Cc1ccc(C(C(=O)NC2CCCCC2)N(C(=O)c2ccccn2)c2ccccc2)cc1 (configuration not stated) | 14.9
Cc1cc(-c2c(-c3ccccc3)ncn2Cc2noc(C3CCCC3)n2)n[nH]1 | -14.9
COCCNC(=O)[C@H]1C[C@@H]2OCC[C@@H]2N(Cc2ccoc2)C1 | 157.1
Cc1oc(C2CCN(C(=O)Nc3ccc(F)cc3F)CC2)nc1C(=O)N(C)C | 81.0
Cc1ccccc1CNc1nc(-c2nnc(-c3ccccc3)o2)nc2ccccc12 | -89.8*
CCc1cc(-c2cccc(NC(C)=O)c2)nc(N2CCOCC2)n1 | -25.5
SMILES | Tgondii IFNg
C[C@H](CO)N1C[C@H](C)[C@@H](CN(C)C(=O)Nc2ccc(C(F)(F)F)cc2)OCCCC[C@H](C)Oc2ccc(NS(=O)(=O)c3cn(C)cn3)cc2C1=O | 143.5
COC1CCCC(C(=O)N2CCC3(CC2)C(=O)Nc2ccc(-c4ccc(C(C)=O)cc4)cc23)C1 (configuration not stated) | -85.9*
Cn1cnc(S(=O)(=O)N2CCCN(C(=O)OC(C)(C)C)CC2)c1 | 2.9
CC(C)(C)C1CCc2[nH]nc(C(=O)Nc3cccc(Cn4cncn4)c3)c2C1 (configuration not stated) | 0.5
CCc1cc(C(=O)N2CCc3c(c(C(=O)N4CCN(c5ccccc5)CC4)nn3CC)C2)no1 | -17.6
COc1cccc(C(=O)NCCC(=O)Nc2cnc3n2CCCC3)c1 | 2.5
Cc1nc(-c2ccc(F)cc2)sc1CCNC(=O)CC(C)C | 139.4
COc1ccc(S(=O)(=O)Nc2ccc3c(c2)C(=O)N([C@@H](C)CO)C[C@H](C)[C@@H](CN(C)Cc2ccc(C(F)(F)F)cc2)OCCCC[C@H](C)O3)cc1 | -128.8*
COc1ccc(S(=O)(=O)Nc2ccc(-c3nc(-c4ccc(C)cc4C)co3)cc2)cc1 | -51.5
O=C(Nc1ccccc1-c1ccccc1)n1c(NCc2ccncc2)nc2ccccc21 | 3.9
O=C(Nc1cnn(Cc2ccccc2F)c1)c1ccc(N2CCCCC2)cc1 | -95.3*
CCN1CCN(CC(=O)Nc2ccccc2C(F)(F)F)CC1 | 0.5
Cc1cccc(S(=O)(=O)N2Cc3nc(CN(C)C)oc3C2)c1 | 0.3
